Reference: PubChem BioAssay
Calls of active or inactive are those of the source. Unless noted, the rule behind the calls is not given here.

Columns and labels:
[1] = resazurin metabolic signal in HepG2 cells – cell-based, resazurin fluorescence, 24 h, PK04 Diversity Set, profiling panel (AID 1172); conditions: HepG2 viability, higher = more signal; note: test concentration not given here
[2] = budding yeast growth changes without added modifier – OD600, strain BY4716, 24 h, basal condition, primary screen (AID 1173); conditions: S. cerevisiae BY4716 growth, OD600, 24 h; higher = more signal, called active from +8 up or from −8 down
[3] = viability profiling in MM1S myeloma cells – cell-based, resazurin fluorescence, basal, 24 h, PK04 Diversity Set, profiling panel (AID 1174); conditions: higher = more signal, called active from +8 up or from −8 down;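 note: MM1S multiple myeloma cell line; test concentration not given here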
[4] = target: Dihydroorotate dehydrogenase (quinone), mitochondrial (Plasmodium falciparum (isolate 3D7)) (UniProt Q08210); test: inhibition of P. falciparum DHODH – biochemical, C-terminal His tag, absorbance 600 nm, primary screen (AID 1175); conditions: PfDHODH enzyme, DCIP absorbance 600 nm; higher = more signal, called active from +8 up or from −8 down;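 note: recombinant parasite enzyme with a five histidine tag at its C terminus; test concentration not given here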
[5] = inhibition of PAO1 biofilm formation – strain PAO1, LB-PBS medium, absorbance 600 nm, primary screen (AID 1176); note: test concentration not given here; conditions: P. aeruginosa PAO1 growth/biofilm, A600, 12 h; higher = more signal
[6] = growth modulation of vineyard yeast isolate – strain RM11-1a, OD600, basal, 24 h, primary screen (AID 1177);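 note: cultures grown under basal conditions with no added stressor; test concentration not given here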; conditions: S. cerevisiae RM11-1a growth, OD600, 24 h; higher = more signal, called active from +8 up or from −8 down
[7] = growth of efflux-deficient E. coli DRC39 – strain DRC39, OD650, 24 h, E. coli filamentation inducers, primary screen (AID 1178);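 note: growth measured as culture turbidity by optical density at 650 nm; test concentration not given here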; conditions: E. coli DRC39 acrAB, higher = more signal, called active from +8 up or from −8 down
[8] = growth of efflux-deficient E. coli DRC39 – strain DRC39, OD650, 48 h, E. coli filamentation inducers, primary screen (AID 1179);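 note: screen aims at cell division blockers that make cells filament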; conditions: E. coli DRC39 delta-acrAB growth, higher = more signal, called active from +8 up or from −8 down
[9] = viability profiling in RPMI8226 myeloma cells – cell-based, resazurin fluorescence, basal, 24 h, PK04 Diversity Set, profiling panel (AID 1180); conditions: higher = more signal;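 note: RPMI8826 multiple myeloma cell line at 5000 cells per well; test concentration not given here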
[10] = target: E3 ubiquitin-protein ligase XIAP (Homo sapiens) (UniProt P98170); test: small molecules binding XIAP protein – biophysical, small-molecule microarray, fluorescence 635 nm, primary screen (AID 1181); conditions: higher = more signal;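 note: score merges 667 nm emission and signal to noise over triplicate slides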
E3 ubiquitin-protein ligase XIAP (Homo sapiens), sequence (P98170 whole entry, looked up): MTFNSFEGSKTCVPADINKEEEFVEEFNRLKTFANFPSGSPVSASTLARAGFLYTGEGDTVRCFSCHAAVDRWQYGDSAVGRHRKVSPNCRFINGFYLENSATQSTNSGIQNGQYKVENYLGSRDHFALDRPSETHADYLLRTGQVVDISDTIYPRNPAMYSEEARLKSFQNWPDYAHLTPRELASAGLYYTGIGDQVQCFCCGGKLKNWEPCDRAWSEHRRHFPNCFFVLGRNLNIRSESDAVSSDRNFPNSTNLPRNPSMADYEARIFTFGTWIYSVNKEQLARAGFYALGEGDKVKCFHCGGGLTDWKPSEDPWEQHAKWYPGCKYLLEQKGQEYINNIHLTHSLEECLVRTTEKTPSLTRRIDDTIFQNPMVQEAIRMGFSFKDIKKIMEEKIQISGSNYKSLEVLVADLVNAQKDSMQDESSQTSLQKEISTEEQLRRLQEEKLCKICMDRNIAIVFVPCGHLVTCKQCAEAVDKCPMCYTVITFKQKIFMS

Dihydroorotate dehydrogenase (quinone), mitochondrial (Plasmodium falciparum (isolate 3D7)), sequence (Q08210 whole entry, looked up): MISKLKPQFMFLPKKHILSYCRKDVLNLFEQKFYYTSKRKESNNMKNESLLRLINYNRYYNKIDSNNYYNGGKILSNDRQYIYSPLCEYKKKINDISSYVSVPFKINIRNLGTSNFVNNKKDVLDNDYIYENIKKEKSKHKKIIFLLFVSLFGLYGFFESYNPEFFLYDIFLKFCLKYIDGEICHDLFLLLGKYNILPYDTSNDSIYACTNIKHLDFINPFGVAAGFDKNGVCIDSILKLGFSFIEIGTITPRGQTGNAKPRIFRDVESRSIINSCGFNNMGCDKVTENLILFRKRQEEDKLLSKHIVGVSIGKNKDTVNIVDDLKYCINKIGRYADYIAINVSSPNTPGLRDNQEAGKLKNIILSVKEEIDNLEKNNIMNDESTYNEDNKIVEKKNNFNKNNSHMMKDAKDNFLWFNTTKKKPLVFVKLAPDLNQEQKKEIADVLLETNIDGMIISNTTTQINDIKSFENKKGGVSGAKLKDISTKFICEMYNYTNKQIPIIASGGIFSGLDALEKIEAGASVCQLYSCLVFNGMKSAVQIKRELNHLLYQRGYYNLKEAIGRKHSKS

Compound	z-score [1]	z-score [2]	z-score [3]	composite z-score [4]	z-score [5]	z-score [6]	z-score [7]	z-score [8]	z-score [9]	composite z-score [10]
COCCOC(=O)N1C(=O)[C@@]2(c3ccccc31)[C@H](c1ccc(OCCO)cc1)N1[C@H](c3ccccc3)[C@H](c3ccccc3)OC(=O)[C@H]1[C@@H]2C(=O)N1CCCCCCC1	1.11	0.492 (inactive)	0.441 (inactive)	0.132 (inactive)	1.84 (inactive)	2 (inactive)	-0.965 (inactive)	-0.618 (inactive)	1.04	2.64
COCC1=C2[C@@H](CCc3ccccc3)OB(O)C[C@@H]2[C@@H]2C(=O)N(C)C(=O)[C@@H]2C1	-0.227	-0.926 (inactive)	-0.439 (inactive)	-0.173 (inactive)	0.294 (inactive)	0.0903 (inactive)	-0.0919 (inactive)	0.0253 (inactive)	-0.377	0.0512
CN1C(=O)[C@@]2(Cc3ccccc3)N=C(c3ccc(OCCCO)cc3)O[C@H]2c2ccccc21	-0.286	-6.2 (inactive)	-2.4 (inactive)	0.271 (inactive)	1.14 (inactive)	0.202 (inactive)	0.432 (inactive)	0.514 (inactive)	-1.99	0.283
C=CCC(OC(C)=O)[C@@H]1[C@@H](N(Cc2cc3ccccc3o2)C(=O)c2ccc(-c3ccccc3)cc2)c2cc(OCCCO)ccc2N1C(=O)Cc1ccc(OC)cc1 (stereo not given in full)	-0.716	1.4 (inactive)	-0.133 (inactive)	0.0211 (inactive)	0.0672 (inactive)	0.708 (inactive)	-0.384 (inactive)	-0.541 (inactive)	-0.209	-0.0414
C=C(CCCC)C(=O)CC[C@H](OC(=O)c1ccccc1-c1ccccc1C(=O)O)c1ccccc1OCCO	-1.08	-1.45 (inactive)	-0.976 (inactive)	-0.824 (inactive)	0.91 (inactive)	-0.0444 (inactive)	0.506 (inactive)	0.237 (inactive)	-1.03	0.0416
C=C(COC)/C(=C/C[C@H](OC(C)=O)c1cccc(OCCO)c1)c1cnc2ccccc2c1	-0.0054	1.02 (inactive)	-0.496 (inactive)	-6.23 (inactive)	0.0721 (inactive)	1.56 (inactive)	-0.901 (inactive)	-0.856 (inactive)	-0.58	-0.0749
CN1C(=O)C2C=CC(C(O)c3ccc(F)cc3)N(NC(=O)OC(C)(C)C)C2C1=O (stereo not given)	-1.37	1.18 (inactive)	-0.67 (inactive)	0.929 (inactive)	0.503 (inactive)	1.09 (inactive)	-0.592 (inactive)	-0.764 (inactive)	-1.37	0.171
COCCOC(=O)N1C(=O)[C@@]2(c3cc(C#Cc4ccc(OC)cc4)ccc31)[C@H](c1ccc(OCCO)cc1)N1[C@H](c3ccccc3)[C@H](c3ccccc3)OC(=O)[C@H]1[C@@H]2C(=O)Nc1nc2ccccc2s1	1.62	1.21 (inactive)	-0.606 (inactive)	-1 (inactive)	1.5 (inactive)	1.56 (inactive)	0.0318 (inactive)	-0.389 (inactive)	0.46	0.259
CC(C)CCC[C@@H](C)[C@H]1CC[C@@]2(C)C3=C(CC[C@]12C)[C@@]1(C)CC[C@H](OC(=O)c2ccccc2)C(C)(C)C1CC3 (stereo not given in full)	0.533	0.436 (inactive)	0.351 (inactive)	-1.48 (inactive)	0.968 (inactive)	-1.61 (inactive)	1.94 (inactive)	1.57 (inactive)	0.56	-0.248
COC(=O)C1N=C(c2ccc(OCCCO)cc2)N(c2ccccc2)O1 (stereo not given)	0.863	-1.41 (inactive)	-0.279 (inactive)	-1.24 (inactive)	-1.1 (inactive)	0.061 (inactive)	0.642 (inactive)	-0.0518 (inactive)	1.22	-0.0118
O=C1C2C=CC(C(O)C=Cc3ccc([N+](=O)[O-])cc3)N(Nc3ccccc3)C2C(=O)N1c1ccccc1 (stereo not given)	-0.392	-2.88 (inactive)	-1.44 (inactive)	-0.162 (inactive)	1.1 (inactive)	-0.0358 (inactive)	-0.125 (inactive)	0.242 (inactive)	0.185	-0.0103
O=C1NC(=O)C2C1C=CC(C(O)c1ccccn1)N2Nc1ccc(Cl)cc1Cl (stereo not given)	-1.08	-4.1 (inactive)	-0.837 (inactive)	-0.0894 (inactive)	0.931 (inactive)	0.351 (inactive)	-0.587 (inactive)	-0.534 (inactive)	-1.82	-0.131
O=C1OCCC/C=C\[C@H]2OC34C=CCN(c5ccc6ccccc6c5)C(=O)[C@H]3N(CCCO)C(=O)[C@@H]4C12 (stereo not given in full)	-0.408	0.556 (inactive)	-0.104 (inactive)	-0.818 (inactive)	-0.636 (inactive)	-1.1 (inactive)	-0.0367 (inactive)	-0.0547 (inactive)	0.375	-0.332
CCOC(=O)C[C@H]1[C@H](OC(=O)c2ccccc2-c2ccccc2)[C@@H](NC(=O)c2ccc3ccccc3n2)c2cc(OCCCO)ccc2N1C(=O)c1ccccc1	-0.412	1.16 (inactive)	-0.042 (inactive)	0.742 (inactive)	-0.165 (inactive)	1.01 (inactive)	-0.745 (inactive)	-0.916 (inactive)	0.303	0.0153
COc1ccc(C(=O)Nc2cccc(CN3C(=O)[C@]4(O[C@H](CCn5cc([C@H](O)c6ccccc6)nn5)[C@@H]([Si](C)(C)c5ccc(OC)cc5)[C@@H]4C)c4ccccc43)c2)cc1	-2.58	-1.18 (inactive)	-5.94 (inactive)	-0.512 (inactive)	1.86 (inactive)	0.99 (inactive)	-0.409 (inactive)	-0.389 (inactive)	-5.61	0.0589
CC(C)c1ccc(NN2C(C(O)Cc3ccccc3)C=CC3C(=O)N(c4ccccc4)C(=O)C32)cc1 (stereo not given)	-1.93	-1.02 (inactive)	-1 (inactive)	-0.335 (inactive)	0.683 (inactive)	0.269 (inactive)	-1.12 (inactive)	-1.07 (inactive)	-0.807	0.0989
COCCOC(=O)N1C(=O)[C@@]2(c3ccccc31)[C@H](c1ccccc1OCCO)N1[C@H](c3ccccc3)[C@H](c3ccccc3)OC(=O)[C@H]1[C@@H]2C(N)=O	-0.704	1.82 (inactive)	-2.78 (inactive)	0.565 (inactive)	2.07 (inactive)	1.98 (inactive)	0.322 (inactive)	-0.528 (inactive)	-4.57	-0.288
COCCOC(=O)N1C(=O)[C@@]2(c3cc(C#CC4(O)CCCCCC4)ccc31)[C@H](C(=O)N1CCN(c3ncccn3)CC1)[C@H]1C(=O)O[C@H](c3ccccc3)[C@H](c3ccccc3)N1[C@@H]2c1ccccc1OCCO	0.212	2.67 (inactive)	-0.194 (inactive)	0.97 (inactive)	2.12 (inactive)	3.05 (inactive)	-0.322 (inactive)	-0.473 (inactive)	0.177	-0.068
CO[C@H]1O[C@H](CO)[C@@H](OC(=O)c2ccc(Br)cc2)[C@@H]2OC(=O)[C@H](Cc3ccccc3)C/C=C/C[C@@H](Cc3ccccc3)C(=O)O[C@@H]12	0.722	-2.04 (inactive)	-1.33 (inactive)	-0.854 (inactive)	-0.124 (inactive)	-1.42 (inactive)	1.74 (inactive)	2.16 (inactive)	0.425	0.154
O=C1C2C=CC(C(O)c3cccc(O)c3)N(Nc3ccccc3)C2C(=O)N1c1ccccc1 (stereo not given)	-0.491	-0.774 (inactive)	-1.05 (inactive)	-0.791 (inactive)	0.67 (inactive)	0.196 (inactive)	-0.0671 (inactive)	0.0995 (inactive)	-0.985	-0.0806
CC1CC/C=C\[C@H]2OC34C=CCN(CCN5CCOCC5)C(=O)[C@H]3N(C(C)CO)C(=O)[C@@H]4C2C(=O)O1 (stereo not given in full)	-0.0282	-0.348 (inactive)	-0.0757 (inactive)	-1.44 (inactive)	-0.0711 (inactive)	0.366 (inactive)	-0.0135 (inactive)	0.432 (inactive)	-0.574	-0.0807
